The values below come from PubChem BioAssay AID2205 (University of Pittsburgh Molecular Library Screening Center, 2009).

Out of some 200,000 compounds screened, about 1,600 (0.8%) were called active.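 Rule for the calls: active = plate Z-score above 3 for both tubulin-high and condensed-nucleus cell shares, with cell loss under 80%, at 10 µM; inactive = the rest, inconclusive results apart.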 What follows is part of a selection rich in actives, with near analogues and random picks from the rest.

The nature of this assay: tubulin staining increase by stabilizing compounds – imaging, high-content imaging, primary screen (AID 2205).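 For % tubulin-high responders: anti alpha tubulin signal scored within the nucleus-defined area of each cell.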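 For toxicity: 0% = mean cell density of plate MIN control wells and 100% = no cells.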 The note with it: HeLa tubulin immunostaining HCS, 24 h, at 10 µM; % Hoechst-high responders: measured here: nuclear condensation Hoechst responders, stronger effect = higher value, share of cells brighter than vehicle mean+2SD; % tubulin-high responders: stronger effect = higher value, share of cells brighter than vehicle mean+2SD; toxicity: measured here: cytotoxicity by cell density.
`C/C(CCC(=O)OC[C@H]1O[C@H](C#Cc2ccccc2)C=C[C@@H]1Oc1ccc(C)cc1)=N\OC[C@@H](O)[C@H]1O[C@@H]2OC(C)(C)O[C@@H]2[C@H]1O`: the % Hoechst-high responders is 2.47%, the % tubulin-high responders was 2.74% (inactive) and the toxicity turned out to be 9.27%.
`CCOC(=O)N1CCN(C(=O)c2ccccc2N(Cc2ccccc2)S(=O)(=O)c2ccc(OC)cc2)CC1`: the % Hoechst-high responders is 60.4%, the % tubulin-high responders is 17.8% (active) and the toxicity was 42.6%.
`Cc1ccc(C2=Nc3c(ccc4ccccc34)C(c3ccncc3)=NN2)cc1`: the % Hoechst-high responders turned out to be 2.17%, the % tubulin-high responders is 4.68% (inactive) and the toxicity was 5.9%.
Regarding `COc1ccc(C(=O)n2nc(-c3ccc(C)cc3)nc2N)cc1OC`, the % Hoechst-high responders turned out to be 34.9%, the % tubulin-high responders was 48.4% (active) and the toxicity was 31.5%.
For `O=c1cc(-c2ccccc2)[nH]c2cc(F)ccc12` the same measures were 48.5%, 14.7% (inactive) and 37.5%.
For `O=c1oc(-c2ccco2)nc2sc3c(c12)CCCCC3`, the % Hoechst-high responders is 2.16%, the % tubulin-high responders was 1.31% (inactive) and the toxicity came out at 7.63%.
With `CCn1c(/C=C/Nc2ccccc2)[n+](CC)c2ccc(C(=O)OCC(F)(F)F)cc21`, the % Hoechst-high responders was found to be 3.06%, the % tubulin-high responders was 2.82% (inactive) and the toxicity turned out to be 0.486%.
On the same counts, the results for `CCn1cc(CN2CCCC(CNS(=O)(=O)Cc3ccccc3)C2)cn1` (stereo not drawn) are 2.22%, 3.89% (inactive) and 8.22%.
As for `O=C(CCNS(=O)(=O)c1ccc(Br)s1)NCc1ccccc1Cl`, the % Hoechst-high responders turned out to be 1.95%, the % tubulin-high responders was 0.853% (inactive) and the toxicity was 9.73%.
For `COc1ccc(Nc2nc(-c3ccccc3)cs2)cc1` the same measures were 2.53%, 3.24% (inactive) and 3.05%.
As to `Cc1nn(C)cc1/C=N/NC(=O)c1sc2ccccc2c1Cl`, the % Hoechst-high responders worked out at 0.999%, the % tubulin-high responders is 1.5% (inactive) and the toxicity was determined as 12.2%.
As to `CCCC(=O)Nc1nc2ccc(NC(=O)c3c(F)c(F)c(OC)c(F)c3F)cc2s1`, the % Hoechst-high responders turned out to be 44.1%, the % tubulin-high responders was 12.2% (active) and the toxicity is 35.6%.
`O=c1[nH]n(-c2ccc([N+](=O)[O-])cc2)c(=O)c2ccccc12`: the % Hoechst-high responders turned out to be 1.89%, the % tubulin-high responders is 3.4% (inactive) and the toxicity amounted to 9.65%.
With `COc1ccccc1-c1nc(C#N)c(N2CCC(C(N)=O)CC2)o1`, the % Hoechst-high responders is 1.21%, the % tubulin-high responders is 0.805% (inactive) and the toxicity worked out at 3.26%.
`Cn1cccc1/C=N/NC(=O)c1ccc(OC(F)(F)C(F)F)cc1`: the % Hoechst-high responders was 2.53%, the % tubulin-high responders was 6.72% (inactive) and the toxicity is 7.37%.
`Cc1ccccc1-c1nc(C#N)c(NCc2ccco2)o1`: the % Hoechst-high responders came to 2.06%, the % tubulin-high responders was 1.4% (inactive) and the toxicity was found to be 7.65%.
On the same counts, the results for `CCOc1cccc(/C=C/c2ccc3ccccc3n2)c1OC(C)=O` are 3.95%, 5.51% (inactive) and 3.2%.
Turning to `COc1ccc(C2C(C#N)=C(N)Oc3cc(N)ccc32)cc1OC` (stereo not drawn), the % Hoechst-high responders is 17.3%, the % tubulin-high responders was 44.5% (active) and the toxicity worked out at 68%.
As to `Cc1cccc(NC(=O)c2sc(-c3ccccc3)nc2-c2ccc([N+](=O)[O-])cc2)c1`, the % Hoechst-high responders was 5.34%, the % tubulin-high responders is 2.13% (inactive) and the toxicity amounted to 9.44%.
Regarding `Cc1ccccc1NCC(=O)N/N=C\c1ccc([N+](=O)[O-])s1`, the % Hoechst-high responders came to 2.71%, the % tubulin-high responders was 2.44% (inactive) and the toxicity is 1.44%.
Consider `COc1cccc2cc(S(=O)(=O)c3ccc(C)cc3)/c(=N/NS(=O)(=O)c3ccc(C)cc3)oc12`, for which the % Hoechst-high responders worked out at 2.11%, the % tubulin-high responders is 3.76% (inactive) and the toxicity is 4.71%.
